Screening results as filed in PubChem BioAssay.
An excerpt weighted towards active compounds, which were near 0.59% of everything screened.
Giardia kill: Small Molecules that selectively kill Giardia lamblia: qHTS. activity change, % at 7.66 µM, hits read low. 340,000 tested, 0.15% active. Giardia lamblia trophozoite viability. AID 540267, 2011; in the data active means activity change below about -80%; inconclusive means between about -30% and that limit;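 further: parasites exposed to compound for two days anaerobically before the ATP read; on the % scale 0 is the no-effect control and ±100 the full control effect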
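Giardia lamblia trophozoites (100 cells/well) were incubated with compounds for 48 h at 37 deg C under anaerobic conditions. Viability was read as ATP content by one-step luminescence after 15-30 min at room temperature.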
uPA generation: qHTS for Inhibitors of Cell Surface uPA Generation | cell surface uPA generation assay, qHTS | Potency, µM (highest dose often 38.3 µM), for inactives: at the highest dose activity change, negative = inhibition, hits mostly inhibitors | 330,000 tested, 0.31% active; active means well fitted inhibition curve with a large enough effect; inconclusive means small, poorly fitted or top-dose-only effect; inactive means no such curve, though single readings can be large or run the other way; tested in mouse RAW 264.7 cells; further: potency means the concentration at half of the fitted maximal effect; on the % scale 0 is the no-effect control and ±100 the full control effect; nearly all actives have a fitted effect of over 55% in size
Rango release inh: qHTS Assay for Inhibitors of RanGTP induced Rango (Ran-regulated importin-beta cargo) - Importin beta complex dissociation; Snurportin-1 (Homo sapiens) + GTP-binding nuclear protein Ran (Homo sapiens) + Importin …; 340,000 tested, 0.071% active; Potency, µM (top dose mostly 46.1 µM), without a hit: at the top dose activity change, negative = inhibition; AID 540253, 2011; Biochemical FRET Rango-importin beta, RanGTP-induced dissociation; further: potency means the concentration at half of the fitted maximal effect; % of control where 0% means no effect; nearly all actives have a fitted effect of over 45% in size
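Rango/importin beta premix (0.1/0.25 uM final), PBS + 1 mM DTT + 0.02% Tween-20 + 0.1% BSA; cpd 5 min RT; FRET pre-read; + RanGTP-RCC1 (0.6 uM Ran, 2 mM GTP, 0.2 uM RCC1); 45 min RT; FRET post-read, ex 430, em 486/530 nm.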
Rango-impB inh: qHTS Assay for Inhibitors of Rango (Ran-regulated importin-beta cargo) - Importin beta complex formation; Importin subunit beta-1 (Homo sapiens), Q14974; Rango CFP/YFP FRET sensor + importin beta, 45 min; Potency, µM (highest dose often 92.2 µM), for inactives: at the highest dose inhibition of complex formation; 340,000 tested, 0.031% active; AID 540263, 2011;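 further: potency means the concentration at half of the fitted maximal effect; 0% = DMSO wells and 100% = buffer wells lacking importin beta; nearly all actives have a fitted effect of over 15% in size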
Target sequence (Q14974 whole entry, looked up): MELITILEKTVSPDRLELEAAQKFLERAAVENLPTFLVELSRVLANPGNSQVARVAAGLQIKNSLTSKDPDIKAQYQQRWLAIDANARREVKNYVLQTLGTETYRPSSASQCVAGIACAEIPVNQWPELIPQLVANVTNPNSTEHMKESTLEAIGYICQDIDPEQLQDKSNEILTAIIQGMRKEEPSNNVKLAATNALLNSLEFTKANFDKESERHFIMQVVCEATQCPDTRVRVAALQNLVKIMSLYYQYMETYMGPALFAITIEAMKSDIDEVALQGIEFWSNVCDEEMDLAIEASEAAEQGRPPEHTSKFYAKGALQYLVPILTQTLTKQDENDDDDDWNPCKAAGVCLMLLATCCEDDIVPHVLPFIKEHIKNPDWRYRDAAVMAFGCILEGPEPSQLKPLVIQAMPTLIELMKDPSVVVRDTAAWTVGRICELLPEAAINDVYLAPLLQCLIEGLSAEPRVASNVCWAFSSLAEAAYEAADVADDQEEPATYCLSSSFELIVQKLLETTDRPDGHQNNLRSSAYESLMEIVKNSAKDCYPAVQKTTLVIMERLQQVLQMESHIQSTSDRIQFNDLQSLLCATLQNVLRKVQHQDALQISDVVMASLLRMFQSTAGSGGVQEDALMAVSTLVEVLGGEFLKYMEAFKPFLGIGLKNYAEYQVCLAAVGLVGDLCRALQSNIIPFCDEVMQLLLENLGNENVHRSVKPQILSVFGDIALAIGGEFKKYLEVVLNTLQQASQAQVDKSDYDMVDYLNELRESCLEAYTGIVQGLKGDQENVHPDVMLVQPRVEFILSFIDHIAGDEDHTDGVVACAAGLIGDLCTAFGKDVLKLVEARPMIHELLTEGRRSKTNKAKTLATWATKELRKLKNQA
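Inhibition scored from the CFP 486 nm/YFP 530 nm FRET ratio 45 min after adding 0.125 microM importin beta to 50 nM Rango biosensor preincubated 5 min with compound (room temperature, PBS with DTT, Tween-20, BSA). No-importin wells as positive control.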
Integrin act MD: qHTS for Activators of Integrin-Mediated Alleviation for Muscular Dystrophy | alpha7betagal myoblasts, beta-gal FDG fluorescence, 48 h | Potency, µM (highest dose often 38.3 µM), for inactives: at the top dose activation, usual class: activators | 350,000 tested, 0.064% active; active means well fitted activation curve with a large enough effect; inconclusive means small, poorly fitted or top-dose-only effect; inactive means no such curve, though single readings can be large or run the other way;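 further: potency means the concentration at half of the fitted maximal effect; 100% = response of the positive control SU9516; nearly all actives have a fitted effect of over 60% in size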
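Alpha7betagal+/- myoblasts (passage 13) were plated 16-24 hr, then exposed to compounds (1:260 dilution of DMSO stock) for 48 hours at 37C. After MPER lysis, β-galactosidase reporter activity was read as FDG fluorescence (ex 480/em 540) after 30 minutes.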
An asterisk follows results filed as active. Unless noted, the call rests on the fitted dose curve.

How did O=C(/C=C/c1ccccc1[N+](=O)[O-])N1CCCCC1 do in these assays?
Giardia kill: -6; uPA generation: -5%; Rango release inh: -4%; Rango-impB inh: -2%; Integrin act MD: -23%

How did COc1ccc(NC(=O)c2cc(-c3ccccc3)nc3c2cnn3C(C)C)cc1 do in these assays?
Giardia kill: -1; uPA generation: 8.9µM*; Rango release inh: 0%; Rango-impB inh: 1%; Integrin act MD: inconclusive

Results for O=C(CCCSc1nc(-c2ccco2)cc(C(F)(F)F)n1)NCC1CCCO1 (configuration not stated) ?
Giardia kill: 7; uPA generation: 3%; Rango release inh: 10%; Rango-impB inh: -4%; Integrin act MD: 4%

Results for Cn1nnnc1Sc1ncnc2scc(-c3ccc(Cl)cc3)c12 ?
Giardia kill: 7; uPA generation: inconclusive; Rango release inh: -12%; Rango-impB inh: 0%

Results for Cc1nnc(N2C(=O)C(O)=C(C(=O)c3ccco3)C2c2ccc(C(C)(C)C)cc2)s1 (configuration not stated) ?
Giardia kill: 18; uPA generation: -2%; Rango release inh: 26µM*; Rango-impB inh: inconclusive; Integrin act MD: -7%

What do the screens show for `COc1ccc2noc3c2c1C(=O)c1ccccc1-3`?
Giardia kill: -12; uPA generation: 10µM*; Rango release inh: inconclusive; Rango-impB inh: inconclusive; Integrin act MD: -50%

What do the screens show for `Cc1onc(-c2ccccc2)c1C(=O)Nc1nc2c(s1)C(=O)CC(C)(C)C2`?
Giardia kill: -2; uPA generation: -2%; Rango release inh: -11%; Rango-impB inh: 0%; Integrin act MD: -9%

What do the screens show for `O=C(/C=C/c1ccc([N+](=O)[O-])s1)N1CCCCC1`?
Giardia kill: -82*; uPA generation: -14%; Rango release inh: -24%; Rango-impB inh: -6%; Integrin act MD: -64%

Results for CCN1/C(=C/c2cc[n+](CCCS(=O)(=O)[O-])c3ccccc23)Sc2ccccc21 ?
Giardia kill: inconclusive; uPA generation: 5%; Rango release inh: -3%; Rango-impB inh: 7%; Integrin act MD: 17%

How did COc1cc(/C=C2\C(=O)N(C)C(=S)N2C)ccc1O do in these assays?
Giardia kill: 5; uPA generation: -3%; Rango release inh: inconclusive; Rango-impB inh: inconclusive; Integrin act MD: 14%

What do the screens show for `CCN(CC)C(=O)CC(c1ccc(OC)cc1)c1c(OC)cc(OC)c2c(-c3ccccc3)cc(=O)oc12` (configuration not stated)?
Giardia kill: -10

Results for COc1ccc(C(=O)O/N=C(\N)c2ccccc2)c(OC)c1 ?
Giardia kill: 2; uPA generation: 4µM*; Rango release inh: -11%; Rango-impB inh: 5%; Integrin act MD: -50%

How did CC(C)=CCC/C(C)=C/CNC(=O)C[C@H]1C[C@H](C(=O)N2CCOCC2)[C@@]2(C)c3[nH]c4cc(CCC(=O)N(C)C)ccc4c3CCN2C1=O do in these assays?
Giardia kill: -1; uPA generation: 10µM*; Rango release inh: 0%; Rango-impB inh: 0%; Integrin act MD: -4%

What do the screens show for `COC(=O)c1ccc(Cn2cc(C(F)(F)F)cc([N+](=O)[O-])c2=O)cc1`?
Giardia kill: -95*; uPA generation: 4%; Rango release inh: 18%; Rango-impB inh: 0%; Integrin act MD: inconclusive

How did CCCC[C@@H]1CCCO[C@@](C(=O)NCCN2CCOCC2)(C(F)(F)F)C1 do in these assays?
Giardia kill: 6

What do the screens show for `COc1ccc(C2=NCCn3c2c2ccc(C(F)(F)F)cc2[n+]3[O-])cc1`?
Giardia kill: -99*; uPA generation: 4%; Rango release inh: 1%; Rango-impB inh: 0%; Integrin act MD: 14%

Results for CC(C)(CO)NCc1ccccc1OCC(=O)Nc1ccccc1 ?
Giardia kill: -2; uPA generation: 3%; Rango release inh: 2%; Rango-impB inh: 1%; Integrin act MD: -4%

How did COc1ccc(C(=O)Nc2ccc3[nH]ncc3c2)cc1 do in these assays?
Giardia kill: inconclusive; uPA generation: 3.2µM*; Rango release inh: -17%; Rango-impB inh: 0%; Integrin act MD: 34%

How did CCCc1cc(=O)oc2cc(OCC(=O)NCC(O)c3ccccc3)ccc12 (configuration not stated) do in these assays?
Giardia kill: -16; uPA generation: -7%; Rango release inh: 3%; Rango-impB inh: -2%; Integrin act MD: 0%

Results for O=C(NN1C(=O)c2ccccc2NC1c1ccc([N+](=O)[O-])o1)c1ccc([N+](=O)[O-])cc1 (configuration not stated) ?
Giardia kill: inconclusive; uPA generation: -13%; Rango release inh: -7%; Rango-impB inh: inconclusive; Integrin act MD: -58%

Results for CCOC(=O)c1c(NC(=O)c2ccc(-n3cnnn3)cc2)sc2c1CCCC2 ?
Giardia kill: 7; uPA generation: 9%; Rango release inh: 21µM*; Rango-impB inh: -7%; Integrin act MD: 23%

What do the screens show for `Cc1cc(-c2ccccc2)n2nc(N)nc2n1`?
Giardia kill: -8; uPA generation: -1%; Rango release inh: -1%; Rango-impB inh: -3%; Integrin act MD: 13µM*

What do the screens show for `O=C(CNC(=O)C1CCCCC1)OCC(=O)c1ccc(-c2ccccc2)cc1`?
Giardia kill: -2

Results for COC(=O)CCC(=O)OC1(C)C(=O)C2=CN(C3CCCC3)C(c3ccc(OC)cc3)=CC2=C(Br)C1=O (configuration not stated) ?
Giardia kill: -10; uPA generation: 14%; Rango release inh: 9.2µM*; Rango-impB inh: inconclusive; Integrin act MD: 25%

What do the screens show for `CC(=O)Nc1nc(-c2ccccc2)c(-c2ccccc2)s1`?
Giardia kill: 21

What do the screens show for `Cn1nnnc1Sc1ncnc2scc(-c3ccccc3Cl)c12`?
Giardia kill: 12; uPA generation: 10µM*; Rango release inh: -3%; Rango-impB inh: -1%

How did Cc1ccc(NC(=O)COc2ccccc2CNC(C)(C)CC(C)(C)C)cc1 do in these assays?
Giardia kill: -18; uPA generation: -50%; Rango release inh: 17%; Rango-impB inh: 5%; Integrin act MD: 14µM*

Results for Cc1ccc(S(=O)(=O)N2C[C@H]3n4c(=O)ccc(=O)n4C[C@H](OC(=O)NCC4CCCCC4)[C@@]3(O)C2)cc1 ?
Integrin act MD: -62%

How did COc1ccc(-c2ccc(-c3noc(C(C)C)n3)c(OC)n2)cc1 do in these assays?
Giardia kill: 1; uPA generation: 4%; Rango release inh: 0.0082µM*; Rango-impB inh: inconclusive; Integrin act MD: 0%

Results for CCN(Cc1nc2ccccc2c(=O)[nH]1)C(=O)COc1ccccc1-c1ccccc1 ?
Giardia kill: -9; uPA generation: -3%; Rango release inh: 19%; Rango-impB inh: -2%; Integrin act MD: 21%
